In PMC9838217, “Structure of SALL4 zinc finger domain reveals link between AT-rich DNA binding and Okihiro syndrome”:
Numbering of substitutions follows the chain as printed.

Molecular target: T1, SALL4 ZFC4 WT (HT-SELEX) (Mus musculus, UniProt Q8BX22 870-940)
T1 sequence: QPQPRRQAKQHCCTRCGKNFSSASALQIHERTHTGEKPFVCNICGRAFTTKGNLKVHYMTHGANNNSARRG
Test: HT-SELEX; high values mean tight binding
Settings: protein: recombinant; vector His6-GST; dsDNA, one strand shown
Summary of the method: (§1)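 Recombinant mouse SALL4 zinc finger cluster 4 (residues 870–940, 1 µg), purified, was mixed with library DNA (1.5 µg in the first cycle, 200 ng thereafter) in 100 µl of buffer containing 10 mM Tris–HCl pH 7.5, 50 mM NaCl, poly(dI-dC) and DTT, and left for 10 min at room temperature. Complexes were captured on Ni2+ beads, washed, amplified by PCR and reselected for up to 6 cycles in triplicate, after which MiSeq sequencing and a 6-mer scan followed. Binding signal is the read fraction of each canonical k-mer, given as fold change relative to the starting random library.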

| Sequence | binding signal [fold-change vs cycle 0] |
| --- | --- |
| ACATCA | 1.32 ± 0.0619 |
| ACCCCT | 0.522 ± 0.0409 |
| CCTGTC | 0.437 ± 0.00717 |
| ATCCTA | 1.48 ± 0.0397 |
| GAGATC | 0.836 ± 0.059 |
| ACGGTC | 0.362 ± 0.0473 |
| AGCCCT | 0.343 ± 0.0204 |
| AATGCG | 0.428 ± 0.0345 |
| CTTGAA | 1.25 ± 0.0309 |
| CTATCA | 1.36 ± 0.0524 |
| CGTGAC | 0.379 ± 0.0323 |
| AGACAG | 0.803 ± 0.00959 |
| CCAACA | 0.656 ± 0.00995 |
| TTAGAA | 1.97 ± 0.0545 |
| TTATAA | 4.21 ± 0.59 |
| GGGGTA | 0.484 ± 0.0383 |
| GTATTA | 2.23 ± 0.186 |
| CTGACC | 0.426 ± 0.0325 |
| AGTACC | 0.813 ± 0.0272 |
| TAACAA | 2.11 ± 0.116 |

| Sequence | binding signal [fold-change vs cycle 0] |
| --- | --- |
| CACCTC | 0.511 ± 0.0163 |
| CAGCTG | 0.312 ± 0.0432 |
| CCAGAC | 0.368 ± 0.0286 |
| GCTTAC | 0.774 ± 0.0137 |
| AGCTTC | 0.709 ± 0.0328 |
| TCTCCA | 0.872 ± 0.044 |
| ATATTC | 2.62 ± 0.255 |
| ACCTGG | 0.46 ± 0.021 |
| ACAATA | 2.09 ± 0.146 |
| CCAACC | 0.393 ± 0.0262 |
| TCATGA | 1.45 ± 0.0979 |
| AGTTGA | 1.26 ± 0.0298 |
| GTGCAA | 0.539 ± 0.0349 |
| AATACT | 2.02 ± 0.117 |
| ACAGGG | 0.493 ± 0.038 |
| CTGACA | 0.738 ± 0.0153 |
| ATCCCG | 0.428 ± 0.0246 |
| ATGGTC | 0.721 ± 0.0351 |
| ATAGTA | 2.1 ± 0.131 |
| GACAGA | 0.725 ± 0.0509 |

Molecular target: T2, SALL4 ZFC4 R900W (HT-SELEX) (Mus musculus, UniProt Q8BX22 870-940, R900W)
T2 sequence: T1 sequence with R31W
Test: HT-SELEX; high values mean tight binding
Settings: protein: recombinant; vector His6-GST; dsDNA, one strand shown
Summary of the method: as §1

| Sequence | binding signal [fold-change vs cycle 0] |
| --- | --- |
| ACATCA | 1.42 ± 0.0539 |
| ACCCCT | 0.619 ± 0.0154 |
| CCTGTC | 0.533 ± 0.0129 |
| ATCCTA | 1.6 ± 0.0899 |
| GAGATC | 0.953 ± 0.0609 |
| ACGGTC | 0.432 ± 0.0371 |
| AGCCCT | 0.423 ± 0.0426 |
| AATGCG | 0.473 ± 0.0206 |
| CTTGAA | 1.42 ± 0.0651 |
| CTATCA | 1.47 ± 0.0491 |
| CGTGAC | 0.463 ± 0.0197 |
| AGACAG | 0.914 ± 0.0204 |
| CCAACA | 0.739 ± 0.0191 |
| TTAGAA | 2.01 ± 0.0848 |
| TTATAA | 2.77 ± 0.289 |
| GGGGTA | 0.541 ± 0.0115 |
| GTATTA | 1.98 ± 0.125 |
| CTGACC | 0.52 ± 0.0363 |
| AGTACC | 0.947 ± 0.0311 |
| TAACAA | 2.02 ± 0.138 |

| Sequence | binding signal [fold-change vs cycle 0] |
| --- | --- |
| CACCTC | 0.563 ± 0.0344 |
| CAGCTG | 0.397 ± 0.0183 |
| CCAGAC | 0.471 ± 0.0141 |
| GCTTAC | 0.852 ± 0.0208 |
| AGCTTC | 0.839 ± 0.0164 |
| TCTCCA | 0.992 ± 0.0225 |
| ATATTC | 1.95 ± 0.1 |
| ACCTGG | 0.537 ± 0.0102 |
| ACAATA | 1.92 ± 0.0865 |
| CCAACC | 0.466 ± 0.0254 |
| TCATGA | 1.54 ± 0.0952 |
| AGTTGA | 1.43 ± 0.0288 |
| GTGCAA | 0.616 ± 0.0276 |
| AATACT | 1.99 ± 0.126 |
| ACAGGG | 0.569 ± 0.0399 |
| CTGACA | 0.843 ± 0.0362 |
| ATCCCG | 0.4832 ± 0.00274 |
| ATGGTC | 0.8234 ± 0.00272 |
| ATAGTA | 2.08 ± 0.149 |
| GACAGA | 0.826 ± 0.0442 |

Molecular target: T3, SALL4 ZFC4 G921D (HT-SELEX) (Mus musculus, UniProt Q8BX22 870-940, G921D)
T3 sequence: T1 sequence with G52D
Test: HT-SELEX; high values mean tight binding
Settings: protein: recombinant; vector His6-GST; dsDNA, one strand shown
Summary of the method: as §1

| Sequence | binding signal [fold-change vs cycle 0] |
| --- | --- |
| ACATCA | 1.37 ± 0.0921 |
| ACCCCT | 0.676 ± 0.0257 |
| CCTGTC | 0.619 ± 0.0538 |
| ATCCTA | 1.46 ± 0.117 |
| GAGATC | 1.06 ± 0.0528 |
| ACGGTC | 0.553 ± 0.067 |
| AGCCCT | 0.56 ± 0.0891 |
| AATGCG | 0.61 ± 0.0401 |
| CTTGAA | 1.32 ± 0.0914 |
| CTATCA | 1.41 ± 0.0867 |
| CGTGAC | 0.556 ± 0.043 |
| AGACAG | 0.943 ± 0.0351 |
| CCAACA | 0.817 ± 0.0303 |
| TTAGAA | 1.75 ± 0.166 |
| TTATAA | 2.3 ± 0.394 |
| GGGGTA | 0.611 ± 0.0687 |
| GTATTA | 1.76 ± 0.141 |
| CTGACC | 0.621 ± 0.0521 |
| AGTACC | 0.981 ± 0.037 |
| TAACAA | 1.81 ± 0.153 |

| Sequence | binding signal [fold-change vs cycle 0] |
| --- | --- |
| CACCTC | 0.689 ± 0.0609 |
| CAGCTG | 0.499 ± 0.0395 |
| CCAGAC | 0.553 ± 0.0511 |
| GCTTAC | 0.908 ± 0.0208 |
| AGCTTC | 0.895 ± 0.0229 |
| TCTCCA | 0.99 ± 0.0254 |
| ATATTC | 1.78 ± 0.19 |
| ACCTGG | 0.635 ± 0.0393 |
| ACAATA | 1.71 ± 0.156 |
| CCAACC | 0.565 ± 0.0588 |
| TCATGA | 1.49 ± 0.115 |
| AGTTGA | 1.37 ± 0.0654 |
| GTGCAA | 0.721 ± 0.0304 |
| AATACT | 1.82 ± 0.161 |
| ACAGGG | 0.639 ± 0.0358 |
| CTGACA | 0.914 ± 0.0368 |
| ATCCCG | 0.574 ± 0.0423 |
| ATGGTC | 0.902 ± 0.0335 |
| ATAGTA | 1.83 ± 0.209 |
| GACAGA | 0.903 ± 0.00925 |
